Measurements published in PubChem BioAssay.
Activity calls are given as the source filed them. How the calls were made is not given here.

Target: Pantothenate synthetase (Mycobacterium tuberculosis (strain ATCC 25618 / H37Rv)) (UniProt P9WIL5)
Assay: Coupled enzyme confirmation of inhibitors against recombinant Mtb PanC (AID 375);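 further: 0% = full reaction with vehicle and 100% = no enzyme background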
Conditions: coupled enzyme assay; at 10 µM, active compounds read high

Chain of Pantothenate synthetase (Mycobacterium tuberculosis (strain ATCC 25618 / H37Rv)) (P9WIL5 whole entry, looked up): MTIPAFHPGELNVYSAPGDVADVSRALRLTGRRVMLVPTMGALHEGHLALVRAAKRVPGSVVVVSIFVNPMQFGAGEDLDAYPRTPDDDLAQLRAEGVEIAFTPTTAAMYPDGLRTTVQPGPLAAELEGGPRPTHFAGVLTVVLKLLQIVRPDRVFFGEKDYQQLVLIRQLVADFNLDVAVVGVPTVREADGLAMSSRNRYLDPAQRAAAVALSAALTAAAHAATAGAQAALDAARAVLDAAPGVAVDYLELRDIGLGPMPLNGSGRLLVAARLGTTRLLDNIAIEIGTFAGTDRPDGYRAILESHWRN

| SMILES | inhibition |
| --- | --- |
| CC(C(=O)N1CC2(C)CC1CC(C)(C)C2)N1C(=O)c2ccccc2C1=O (stereo unspecified) | 8% (inactive) |
| CN(C(=O)CSc1nc2c(c(=O)[nH]1)CCCC2)C1CCCCC1 | 0% (inactive) |
| Cc1c(C(=O)Nc2ccncc2)oc2c1C(=O)CC(C)(C)C2 | 5% (inactive) |
| CCCN1C=CC(=C2C(=O)c3ccccc3C2=O)C=C1 | 0% (inactive) |
| COc1cccc(-c2cc3nc4c(c(N5CCC6(CC5)OCCO6)n3n2)CCCC4)c1 | 0% (inactive) |
| COC(=O)C(C)C1Sc2ccccc2NC1=O (stereo unspecified) | 11% (inactive) |
| O=C(Nc1nnc(SCC(=O)N2CCCCC2)s1)C1CCCCC1 | 5% (inactive) |
| O=C(Nc1ccc(OC(=O)c2ccco2)cc1)c1ccco1 | 7% (inactive) |
| CCC(Sc1ncccc1C(=O)O)C(=O)N1CCCC1 (stereo unspecified) | 0% (inactive) |
| Cc1nnc(SCCn2c(Br)nc3c2c(=O)n(C)c(=O)n3C)s1 | 1% (inactive) |
| O=C(CCN1CCN(CCO)CC1)Nc1ccc(OCc2ccccc2)cc1 | 6% (inactive) |
| CCOc1ccc(N(C)S(=O)(=O)c2ccc3[nH]cc(C(=O)NCC4CCCO4)c(=O)c3c2)cc1 (stereo unspecified) | 0% (inactive) |
| COc1ccc(C(=O)NCCn2ccc3ccccc32)c(OC)c1 | 5% (inactive) |
| O=C(CSc1nc(C2CCCCC2)n(-c2ccccc2)n1)NCCN1C(=O)CSC1=O | 6% (inactive) |
| Cc1cccc(C)c1OCc1nnc2c3cnn(C)c3ncn12 | 0% (inactive) |
| O=C(CSc1nnnn1-c1ccc(Cl)cc1)NC(=O)Nc1ccc2c(c1)OCCO2 | 2% (inactive) |
| COc1ccc(C2c3c(oc4ccccc4c3=O)C(=O)N2Cc2ccncc2)cc1OC (stereo unspecified) | 6% (inactive) |
| COc1ccc(-c2cc(C(=O)NCc3ccc(Cl)cc3)no2)cc1OC | 0% (inactive) |
| N#CC(C(=O)CCN1C(=O)C2CC=CCC2C1=O)c1nc2ccccc2[nH]1 (stereo unspecified) | 0% (inactive) |
| CC(=O)Nc1ccc(S(=O)(=O)N2CCC(NC(C)=O)(c3cccc(F)c3)CC2)cc1 | 0% (inactive) |
| COc1ccc(S(=O)(=O)Nc2cc(C)on2)cc1OC | 0% (inactive) |
| Cc1cc(C)n2nc[n+](C)c2n1 | 0% (inactive) |
| O=C(NCCCN1CCCC1=O)C1CCN(S(=O)(=O)N2CCOCC2)CC1 | 0% (inactive) |
| CC(=O)Nc1c(O)n(C)c2ccccc12 | 2% (inactive) |
| COc1ccc(N2CCN(Cc3cc(=O)oc4cc(C)c(Cl)c(C)c34)CC2)cc1 | 6% (inactive) |
| COc1ccc(-c2noc(-c3ccccc3C(=O)NCc3ccco3)n2)cc1 | 3% (inactive) |

| SMILES | inhibition |
| --- | --- |
| CCN(c1ccc2c(c1)OCO2)S(=O)(=O)c1cc(Br)cc2c1N(C(=O)C1CC1)CC2 | 0% (inactive) |
| Cc1occc1C(=O)Nc1ccccc1NC(=O)c1ccoc1C | 3% (inactive) |
| CN(C)CCCN1c2ccccc2CCc2ccc(Cl)cc21 | 1% (inactive) |
| Cc1ccc(S(=O)(=O)NC(C)C(=O)Nc2ccc(C(N)=O)cc2)cc1 (stereo unspecified) | 0% (inactive) |
| O=C(c1cccnc1NCc1ccccc1)N1CCOCC1 | 0% (inactive) |
| COc1ccc(Cn2c(C)nc3c(c2=O)c2nc4ccccc4nc2n3Cc2ccco2)cc1 | 9% (inactive) |
| O=C(NC1CC1)c1ccc(S(=O)(=O)NCC2CCCCC2)cc1 | 0% (inactive) |
| COc1cccc(-c2nc3n(n2)C(c2cccs2)C(C(=O)Nc2cccnc2)=C(C)N3)c1 (stereo unspecified) | 0% (inactive) |
| COC(=O)c1c(C)oc2ccc(NS(=O)(=O)c3cccs3)cc12 | 0% (inactive) |
| CC1=C(C(=O)Nc2ccccc2C)C2(CCCC2)C(C(N)=O)C(=O)N1 (stereo unspecified) | 0% (inactive) |
| COc1ccccc1Nc1nc(N)nc(-c2cc3ccccc3o2)n1 | 0% (inactive) |
| Cc1coc(NC(=O)CSc2nc(-c3ccncc3)cc(C(F)(F)F)c2C#N)n1 | 0% (inactive) |
| CCn1c(SCC(=O)NCCc2ccc(Cl)cc2)nnc1-c1cccs1 | 1% (inactive) |
| Cc1cccc(OCC(=O)Nc2ccc(N3CCCC3)cc2)c1C | 0% (inactive) |
| CCn1c(SCC(=O)Nc2cccc(C)c2)nc2c(c1=O)SC(C)C2 (stereo unspecified) | 1% (inactive) |
| CCOc1ccccc1N1CCN(c2nc(N)c(C#N)c(CC#N)c2C#N)CC1 | 0% (inactive) |
| CN(C)CCCN1C(=O)C(=O)/C(=C(/O)c2ccncc2)C1c1cccc(Br)c1 (stereo unspecified) | 1% (inactive) |
| Cn1c(=O)c2c(nc(SCC(=O)NCc3ccco3)n2C)n(C)c1=O | 0% (inactive) |
| O=C(O)c1ccc(COc2ccc(Cl)cc2)o1 | 0% (inactive) |
| O=C(O)c1cc(-c2ccccc2Cl)n[nH]1 | 2% (inactive) |
| Cc1nc2ccc(NC(=O)N3CCC(c4ccccc4)C3)cc2nc1C (stereo unspecified) | 0% (inactive) |
| COc1ccc(OC)c(NC(=O)CSc2nnc(-c3ccco3)n2-c2ccccc2)c1 | 0% (inactive) |
| CC(=O)c1ccc(N2CCN(C(=O)c3cc(C)on3)CC2)cc1 | 0% (inactive) |
| CC(C)(C)NC(=O)CN(C(=O)CS(=O)CC(=O)Nc1ccc(F)cc1)c1ccc(Cl)cc1 (stereo unspecified) | 0% (inactive) |
| CCOC(=O)c1nn(-c2sc(C(=O)OC)c(C)c2C(=O)OC)cc1O | 18% (inactive) |
| CC1(C)CC(=O)C2=C(C1)OC(N)=C(C#N)C2C1CC=CCC1 (stereo unspecified) | 1% (inactive) |

| SMILES | inhibition |
| --- | --- |
| COC(=O)C1(C)NC(c2ccco2)C2C(=O)N(c3ccc(C)cc3)C(=O)C21 (stereo unspecified) | 4% (inactive) |
| COC(=O)C1=C(C)N(c2ccc(C(=O)OC)cc2)C(=O)C1 | 0% (inactive) |
| COc1ccc2c(c1OC)C(=O)OC2Nn1cncn1 (stereo unspecified) | 2% (inactive) |
| CNC(=O)CSc1nnc(-c2cccc(S(=O)(=O)N3CCOCC3)c2)n1-c1ccc(F)cc1 | 0% (inactive) |
| O=C(O)CCc1cc(I)c(Oc2ccc(O)c(I)c2)c(I)c1 | 8% (inactive) |
| CCCCCc1c(C)nc(Nc2nc(C)c3cc(OC)ccc3n2)[nH]c1=O | 0% (inactive) |
| Cc1ccc(CCP(=O)(O)CN2CCOCC2)cn1 | 0% (inactive) |
| O=c1c2c3c(sc2n2cnnc2n1CCc1ccccc1)CCCC3 | 5% (inactive) |
| Nc1cccc(C(=O)O)c1 | 0% (inactive) |
| C/C(Cl)=C/Cn1c(SCc2ccc(Cl)cc2)nc2c1c(=O)[nH]c(=O)n2C | 0% (inactive) |
| CCCS(=O)(=O)N1CCN(C(=O)c2cccnc2)CC1 | 0% (inactive) |
| O=C(NCC(c1cccnc1)N1CCN(c2ccc(F)cc2)CC1)OCc1ccccc1 (stereo unspecified) | 0% (inactive) |
| Cc1nnc(NC(=O)CCC(=O)N2CCC(C)CC2)s1 | 0% (inactive) |
| CCOC(=O)c1cccc(NC(=O)CSc2nnc(-c3cccnc3)n2C)c1 | 7% (inactive) |
| Cc1oc2c(CN3CCCC3)c(O)ccc2c(=O)c1-c1ccccc1 | 0% (inactive) |
| CN1CCN(S(=O)(=O)c2ccc(NC(=O)c3ccc(F)cc3)cc2)CC1 | 0% (inactive) |
| O=C(NC1CCN(Cc2nnnn2CCc2ccccc2)CC1)c1ccccc1F | 3% (inactive) |
| COc1ccc(S(=O)(=O)N2CCC(C(=O)c3ccc4c(c3)OCCO4)CC2)cc1 | 0% (inactive) |
| CCOc1cc(C2C(C(=O)OC(C)C)=C(C)N=C3SCCC(=O)N32)ccc1OC(C)=O (stereo unspecified) | 0% (inactive) |
| Cc1ccc(-n2c3c(cc(C(=O)NC4CCSC4=O)c2=O)C(=O)CC(C)(C)C3)cc1 (stereo unspecified) | 0% (inactive) |
| COCCCn1c(SCC(=O)N2CCc3ccccc32)nnc1-c1ccoc1C | 9% (inactive) |
| O=S(=O)(c1ccccc1)c1nc(-c2cccs2)oc1NCC1CCCO1 (stereo unspecified) | 3% (inactive) |
| COc1ccc(NC(=O)c2oc3ccc(S(=O)(=O)N4CCC5(CC4)OCCO5)cc3c2C)cc1 | 6% (inactive) |
| CCc1noc(C)c1C(=O)NCCc1ccc(OC)c(OC)c1 | 3% (inactive) |
| COc1ccc(NC(=O)Nc2ccc(C)cc2OC(F)F)cc1OC | 3% (inactive) |
| O=C(Cn1[nH]c(=O)c2ccccc2c1=O)OCC(=O)N1CCCc2ccccc21 | 5% (inactive) |

| SMILES | inhibition |
| --- | --- |
| Cc1cccc(N(C)C(=O)c2cc3cc4ccc(C)cc4nc3o2)c1 | 0% (inactive) |
| O=C(Nc1ccc(Cl)cc1)N1CCSCC1 | 1% (inactive) |
| COC(=O)C1C2C=CC3(CN(CC4CCCO4)C(=O)C13)O2 (stereo unspecified) | 0% (inactive) |
| CCSc1nnc(NC(=O)c2cc(C)oc2C)s1 | 11% (inactive) |
| O=S(=O)(NCCc1ccccn1)c1cccs1 | 3% (inactive) |
| COc1cccc(-c2noc(-c3cccs3)n2)c1 | 1% (inactive) |
| COc1cccc(OCc2nnc(SCC(=O)OCc3ccccc3)o2)c1 | 0% (inactive) |
| CCCSc1nc2c(cnn2-c2ccc(C)cc2)c(=O)[nH]1 | 0% (inactive) |
| CC1CCc2cc(F)cc3c(O)c(C(=O)Nc4cnccn4)c(=O)n1c23 (stereo unspecified) | 0% (inactive) |
| C[C@H](CS)C(=O)N1CCC[C@H]1C(=O)O | 2% (inactive) |
| CC(=O)N1C(=O)c2cccc3cccc(c23)C(=O)N1C(C)=O | 0% (inactive) |
| COC(=O)C1=C(C)Nc2ncnn2C1c1ccc(C)o1 (stereo unspecified) | 0% (inactive) |
| CCn1c(=N)n(CC(=O)C23CC4CC(CC(C4)C2)C3)c2ccccc21 | 0% (inactive) |
| C/C(N)=C(\C#N)C(=O)NCCc1ccccn1 | 0% (inactive) |
| N#CCCn1cnc2ccccc21 | 0% (inactive) |
| O=P(O)(O)c1ccccc1OCCOCCOc1ccccc1P(=O)(O)O | 4% (inactive) |
| CCOc1ccccc1N(CC(=O)NC1CCCC1)C(=O)CCCC(=O)Nc1ccccn1 | 5% (inactive) |
| O=C(O)CCc1ccc(-c2ccccc2)n1CC(=O)O | 0% (inactive) |
| CCn1c(C)nc2cc(C(=O)OCCC(F)(F)F)ccc21 | 0% (inactive) |
| COc1ccccc1N=Cc1nc(-c2ccccc2)oc1OC(C)=O | 0% (inactive) |
| ON1C2CCCCC2N(O)C1c1c(F)c(F)c(F)c(F)c1F (stereo unspecified) | 7% (inactive) |
| N#CC1=C(N)N(c2ccccc2)C(c2ccco2)C1(C#N)C#N (stereo unspecified) | 2% (inactive) |
| COc1ccc(OC)c(NC(=O)CSc2nc3ccccc3c(=O)n2CCNC(C)=O)c1 | 0% (inactive) |
